Shown are actives, neighbours in structure and some others; about 21% of the full set was active somewhere.
HCV inhibitor: HCV inhibition; AID 651820; Potency, µM (titrated, usually from 41.8 µM), without a hit: at the top dose activity change, negative = inhibition, actives largely listed as inhibitors; Huh7.5.1 HCVcc-Cre infection, luciferase reporter, 44 h; 340,000 compounds, 3.4% hits; further: potency means the concentration at half of the fitted maximal effect; on the % scale 0 is the no-effect control and ±100 the full control effect
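Cells (1,000/well) were plated 4 h before compound, then infected with HCVcc-Cre virus (~0.5 moi). After 44 h further culture, infection was read as luciferase luminescence following a 15 min substrate incubation at room temperature.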
Shiga inhibitor: inhibitors of Shiga toxin in Vero cells; Vero cells, Shiga toxin protein synthesis inhibition reporter; inhibition, % at 38.7 µM; 290,000 compounds, 9.2% hits; in the data active means inhibition mostly above about 28%, no sharp cut-off; inactive means mostly below about 43%; further: 0% is about no effect
Pf growth 96h: P. falciparum growth inhibition at 96 hour, primary screen for plastid delayed-death inhibitors; P. falciparum luciferase reporter growth, 96 h; Potency, µM (doses to about 28.7 µM), for inactives: at the top dose activity change, negative = inhibition, usual class: inhibitors; 320,000 compounds, 6.9% hits; AID 504834; further: potency means the concentration at half of the fitted maximal effect; on the % scale 0 is the no-effect control and ±100 the full control effect
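Parasite growth measured via integrated firefly luciferase reporter in P. falciparum. Infected erythrocytes at 2% hematocrit, 0.05% parasitemia final were treated 96 hours at 37 C under 5% CO2, and luminescence was read.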
CHX counter: affects cycloheximide protein synthesis inhibition readout, counter-screen. cell reporter, cycloheximide protein synthesis inhibition counterscreen. max response, %. 300,000 compounds, 12% hits; in the data active means max response mostly above about 13%, no sharp cut-off; inactive means mostly below about 14%; further: read at 38.3 µM for the half of the compounds with a filed dose; 0% is about no effect
HCMV inh: human cytomegalovirus inhibition; HFF cells, HCMV-luciferase reporter, 72 h; stronger effect = lower value; 410,000 compounds, 4.5% hits; activity change, negative = inhibition, % at 57.5 µM; in the data active means activity change below about -60%; inconclusive means no clear call, values can overlap the other calls; inactive means above about -39%; further: on the % scale 0 is the no-effect control and ±100 the full control effect
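Cell-based, HFFs, 1000 cells/well, 16 h 37C; cpds in DMSO + HCMV-luc, MOI 1 PFU/cell; 72 h 37C; OneGlo luminescence after 5 min RT; norm. to buffer vs Salinomycin 10uM.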
Pf growth 48h: P. falciparum growth inhibition at 48 hours (one generation); P. falciparum luciferase growth in erythrocytes, 48 h; Potency, µM (doses to about 28.7 µM), for inactives: top-dose activity change, negative = inhibition, actives largely listed as inhibitors; 310,000 compounds, 5.9% hits; AID 504832; further: potency means the concentration at half of the fitted maximal effect; on the % scale 0 is the no-effect control and ±100 the full control effect
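A one-generation exposure of luciferase-tagged malaria parasites in RPMI 1640/Albumax erythrocyte culture, 37 C and 5% CO2. Inhibition is inferred from decreased luminescence after adding detection reagent.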
Starred values were filed as active, the others as inactive; i = inactive; ? = inconclusive; / = not tested or not shown; ! = not active in a repeat; [ ] = another dose, or the depositor's remark. Unless noted, the call rests on the fitted dose curve; in most records, active means well fitted inhibition curve with a large enough effect; inconclusive means small, poorly fitted or top-dose-only effect, or another doubt; inactive means no such curve, though single readings can be large or run the other way.

SMILES | HCV inhibitor | Shiga inhibitor | Pf growth 96h | CHX counter | HCMV inh | Pf growth 48h
O=C(NC(=S)Nc1ccc2nc[nH]c2c1)c1ccccc1 | -0.7% | 50.5* | 147.3% | 22.1* | 61.2 | 103.0%
CCC(=O)Nc1ccc(C2C(=O)c3ccccc3C2=O)cc1 | 2.82µM* | 35.3 | 105.4% | 25.4* | 146.6 | 39.4%
Cc1cccc(N=C2N=C(N)c3ccccc32)c1 | 9.6% | -13.4 | 21.1% | -2.0 | 33.0 | 13.6%
CCN(CC(=O)NCc1ccc(F)cc1)C(=O)COc1ccc(C)c(C)c1 | ? | 24.4 | 10.4% | -3.6 | -65.4* | 3.3%
CC1(C(=O)Nc2cnc3ccccc3c2)CCN1Cc1ccccc1Cl (centres undefined) | / | / | / | / | -76.5* | /
CCCSc1nsc(NC(=O)c2cccnc2OCC)n1 | -18.8% | 21.7 | -11.2% | 10.6 | 6.1 | 0.0%
Cc1cccn2c(=O)c3c(nc12)N1CCC(Cc2ccccc2)CC1C1(C3)C(=O)N(C)C(=O)N(C)C1=O (centres undefined) | -4.2% | -12.8 | ? | 7.2 | -39.3 | ?
CCNc1c(NC(=O)C2CCC(C)CC2)c(=O)oc2ccccc12 (centres undefined) | 0.2% | -8.2 | -1.1% | -0.6 | ? | ?
Cc1onc(-c2ccccc2)c1C(=O)OCC(=O)N(CC(C)C)c1c(N)n(Cc2ccccc2)c(=O)[nH]c1=O | ? | / | ? | / | -21.6 | 13.1µM*
NC(=O)c1c(NC(=O)c2ccccc2)sc2c1CCc1ccccc1-2 | 1.1% | 32.9 | 108.6% | 21.3* | 164.5 | /
CC(C)(C)NC(=S)NNC(=O)c1ccc2ncccc2c1 | -4.5% | 46.6* | -56.0% | 21.3* | 91.2 | 43.8%
COc1ccc2c(C)cc(SCC(=O)N3CCOCC3)nc2c1 | -25.3% | -6.8 | 0.185µM* | -1.3 | 33.1 | 2.9%
CCOCCn1c(=NC(=O)CSCC(=O)Nc2cc(C)on2)sc2cc(OC)ccc21 | -25.3% | 18.9 | 5.22µM* | 1.2 | 53.0 | 5.22µM*
C[C@@H]1COc2cc(N3CCN(Cc4ccccc4F)CC3)ccc2S(=O)(=O)N1 | / | / | / | / | -17.3 | /
O=C1c2ccccc2S(=O)(=O)N1CCCN1C(=O)c2ccccc2S1(=O)=O | 11.0% | / | / | / | -20.2 | /
CCOC(=O)c1c(NC(=O)c2cc(-c3ccc(Br)cc3)on2)sc(C)c1C | / | / | / | / | -3.6 | /
CC(C)c1nnc(SCC(=O)N2CCc3ccccc32)n1N | 25.5% | 26.9 | -22.1% | 5.3 | 6.1 | ?
Cc1ccc(Nc2ncc3c(n2)CC(C)(C)CC3=O)cc1 | -5.2% | 118.5* | 2.2% | 34.0* | 37.0 | 105.0%
Cc1cc(=O)[nH]c(SCC(=O)Nc2nc(-c3ccccc3)cs2)n1 | 1.6% | 18.9 | ? | -3.0 | 61.1 | 22.7%
Cc1ccc(NC(=O)c2cc(S(=O)(=O)NC3CCCCC3)ccc2F)cc1Cl | / | / | / | / | -25.0 | /
O=C(Nc1ccc(Br)cc1)C1CC(c2c(F)cccc2Cl)=NO1 (centres undefined) | ? | 15.6 | 66.7% | 12.5* | ? | 46.1%
COc1cccc(OCc2ccc(Cn3nc(NC(=O)NCCc4ccc(OC)c(OC)c4)c4ccccc43)cc2)c1 | / | / | / | / | 94.7 | /
Cc1ccc(/C=N/NC(=O)c2ccncc2)cc1 | 8.1% | 46.9 | -103.4% | 22.4* | 23.2 | 0.0%
Cc1nn(CC(=O)Nc2ccc3c(c2)nc(CCN2CCCCC2)n3C)c(=O)c2ccccc12 | ? | -9.8 | / | -4.8 | -62.9* | -16.5%
Cc1c(CCC(=O)N2CCC[C@H]2C(=O)O)c(=O)oc2c(C)c3oc4c(c3cc12)CCCC4 | -17.7% | 4.9 | -20.3% | 8.5* | -34.2 | 71.6%
SMILES | HCV inhibitor | Shiga inhibitor | Pf growth 96h | CHX counter | HCMV inh | Pf growth 48h
CCCCCCCCNC(C)C(O)c1ccc(SC(C)C)cc1 (centres undefined) | -4.1%[8.37 µM] | -7.6 | 0.928µM*! | -2.0 | -81.9* | 1.85µM*
O=C(N/N=C/c1c(O)n(Cc2ccco2)c(=O)[nH]c1=O)c1ccccc1 | 6.3% | 79.9 | 26.5% | 33.7* | 14.9 | 22.4%
CCCCN(Cc1ccco1)C(=O)c1cc2c(=O)[nH]c3ccc(C)cc3c2s1 | ? | 7.2 | 4.0% | 5.6 | ? | /
NS(=O)(=O)c1ccc(NC(NC(=O)c2cccnc2)C(Cl)(Cl)Cl)cc1 (centres undefined) | -1.3% | -7.5 | 0.0% | -4.2 | 5.0 | 4.2%
N=C1C(c2nc3ccccc3[nH]2)=C(O)CN1c1ccc(F)cc1 | -2.4% | 28.4 | 70.9% | 37.7* | -4.0 | /
C=CCSc1nc2c(cnn2-c2ccccc2)c(=O)n1N | -4.4% | 62.8* | 221.1% | 53.3* | -22.4 | 173.2%
C/C(=N\NC(=O)c1ccc(Br)cc1)c1ccccc1 | 4.5% | 112.9* | -13.5% | 54.6* | 23.5 | 155.9%
c1ccc(C[C@H]2CN=C(Nc3ccccc3)N2CC2CCC2)cc1 | -19.3% | / | -20.1% | / | -26.2 | ?
COc1cccc(-c2cccc(NC(=O)C3CCN(Cc4cnn(C)c4)CC3)c2)c1 | -3.2% | -2.9 | ? | 7.0 | 11.3 | ?
COc1cc(C2SCC(=O)N2c2nnc(C34CC5CC(CC(C5)C3)C4)s2)cc(OC)c1OC (centres undefined) | 11.9% | -10.8 | 0.0% | -1.3 | ? | 14.7µM*
COc1ccc(C2C(C(=O)NC(C)C)c3ccccc3C(=O)N2C)cc1OC (centres undefined) | 4.2% | -20.7 | 1.04µM* | -4.6 | -34.7 | -0.6%
N=c1c2c(-c3ccccc3)c(-c3ccccc3)n(Cc3ccco3)c2ncn1CCCn1ccnc1 | ? | -2.9 | ? | -6.3 | -97.5* | 1.85µM*
COc1ccc(OCC(=O)NNC(=O)C2CCCO2)cc1 (centres undefined) | 33.3% | -5.7 | ? | -0.7 | 15.3 | 18.0%
O=C(N/N=C/c1cn(-c2ccccc2)nc1-c1cc2ccccc2o1)c1ccccc1Br | ? | 99.8* | -45.1% | 66.0* | -2.8 | -52.0%
Cc1cccc(NC(=O)CSc2nc(=O)n(CCN3CCOCC3)c3c2CCC3)c1 | / | / | / | / | 34.8 | /
O=C1NC(=O)C2(Cc3c(nc4ccccn4c3=O)N3CCCCCC32)C(=O)N1Cc1ccccc1 (centres undefined) | -26.4% | 6.0 | 5.22µM* | -1.9 | 75.6 | ?
CN(C)/C=C/C(=O)c1cc(F)cc(C(F)(F)F)c1 | 3.2% | -1.3 | 9.6% | 1.1 | -3.2 | -0.9%
CC(C)CNC(=S)N1CCC(NC(=O)c2ccco2)CC1 | 14.6% | 6.0 | 11.7µM* | -1.4 | 18.8 | -3.2%
Cc1ccc(Cn2c(C(=O)O)c(CNC3CCCC3)c3ccc(C)cc32)cc1 | / | / | / | / | 28.7 | /
O=C(NC(=O)N1CCN(c2cccc(Cl)c2)CC1)c1ccc(Cl)cc1 | -19.7% | 18.1 | 169.2% | 9.4 | -16.9 | 25.4%
Cc1ccc(Nc2nc(-c3ccncc3)nc3ccccc23)cc1 | -62.2% | 24.7 | ? | -1.9 | -1.1 | ?

Screening results deposited in PubChem BioAssay by National Center for Advancing Translational Sciences (NCATS).
